# Measurements: ChEMBL document CHEMBL1961873, “Compounds: GSK PKIS; Assays: Nanosyn kinase panel” (2012)
# Tests used:
# [1] = target: Mitogen-activated protein kinase 3 (Homo sapiens) (UniProt P27361); conditions: at 1 µM;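 note: values are mean percent inhibition of MAPK3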
# [2] = target: SRSF protein kinase 3 (Homo sapiens) (UniProt Q9UPE1); conditions: at 0.1 µM
# [3] = target: SRSF protein kinase 3 (Homo sapiens) (UniProt Q9UPE1); conditions: at 1 µM
# [4] = target: Mitogen-activated protein kinase 14 (Homo sapiens) (UniProt Q16539); conditions: at 0.1 µM
# Chain of Mitogen-activated protein kinase 14 (Homo sapiens) (Q16539 whole entry): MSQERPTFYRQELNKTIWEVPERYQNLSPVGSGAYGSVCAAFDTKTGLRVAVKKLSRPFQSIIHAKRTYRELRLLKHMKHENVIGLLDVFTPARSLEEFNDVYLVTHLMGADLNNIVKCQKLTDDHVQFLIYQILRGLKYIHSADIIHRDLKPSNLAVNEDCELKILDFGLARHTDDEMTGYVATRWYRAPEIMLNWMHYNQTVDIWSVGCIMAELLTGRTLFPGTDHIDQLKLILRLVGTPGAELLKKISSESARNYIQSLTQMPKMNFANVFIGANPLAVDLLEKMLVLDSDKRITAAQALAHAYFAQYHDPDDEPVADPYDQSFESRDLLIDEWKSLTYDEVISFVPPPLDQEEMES
# [5] = target: Mitogen-activated protein kinase 14 (Homo sapiens) (UniProt Q16539); conditions: at 1 µM
# [6] = target: Mitogen-activated protein kinase 11 (Homo sapiens) (UniProt Q15759); conditions: at 0.1 µM
# Chain of Mitogen-activated protein kinase 11 (Homo sapiens) (Q15759 whole entry): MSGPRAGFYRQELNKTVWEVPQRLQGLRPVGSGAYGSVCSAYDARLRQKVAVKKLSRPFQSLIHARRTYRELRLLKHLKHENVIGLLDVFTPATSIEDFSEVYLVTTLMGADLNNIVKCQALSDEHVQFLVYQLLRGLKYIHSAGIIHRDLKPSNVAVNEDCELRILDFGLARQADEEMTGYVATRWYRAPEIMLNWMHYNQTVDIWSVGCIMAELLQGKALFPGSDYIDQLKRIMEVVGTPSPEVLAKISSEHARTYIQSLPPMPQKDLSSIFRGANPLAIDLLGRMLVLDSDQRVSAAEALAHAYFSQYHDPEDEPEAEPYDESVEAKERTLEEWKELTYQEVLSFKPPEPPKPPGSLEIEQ
# [7] = target: Mitogen-activated protein kinase 11 (Homo sapiens) (UniProt Q15759); conditions: at 1 µM
# [8] = target: T1, Mitogen-activated protein kinase 13 (Homo sapiens) (UniProt O15264); conditions: at 0.1 µM
# T1 sequence (whole entry): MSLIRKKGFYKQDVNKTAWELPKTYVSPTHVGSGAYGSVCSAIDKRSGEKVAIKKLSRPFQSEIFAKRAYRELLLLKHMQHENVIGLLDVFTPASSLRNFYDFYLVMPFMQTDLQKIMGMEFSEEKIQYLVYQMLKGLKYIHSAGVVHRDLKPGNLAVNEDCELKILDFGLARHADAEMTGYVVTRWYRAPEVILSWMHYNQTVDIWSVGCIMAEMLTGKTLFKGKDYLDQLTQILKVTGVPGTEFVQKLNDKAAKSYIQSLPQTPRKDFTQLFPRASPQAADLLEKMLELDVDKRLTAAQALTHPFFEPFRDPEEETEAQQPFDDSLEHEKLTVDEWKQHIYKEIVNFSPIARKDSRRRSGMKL
# [9] = target: T1, Mitogen-activated protein kinase 13 (Homo sapiens); conditions: at 1 µM
# [10] = target: T2, Mitogen-activated protein kinase 12 (Homo sapiens) (UniProt P53778); conditions: at 0.1 µM
# T2 sequence (whole entry): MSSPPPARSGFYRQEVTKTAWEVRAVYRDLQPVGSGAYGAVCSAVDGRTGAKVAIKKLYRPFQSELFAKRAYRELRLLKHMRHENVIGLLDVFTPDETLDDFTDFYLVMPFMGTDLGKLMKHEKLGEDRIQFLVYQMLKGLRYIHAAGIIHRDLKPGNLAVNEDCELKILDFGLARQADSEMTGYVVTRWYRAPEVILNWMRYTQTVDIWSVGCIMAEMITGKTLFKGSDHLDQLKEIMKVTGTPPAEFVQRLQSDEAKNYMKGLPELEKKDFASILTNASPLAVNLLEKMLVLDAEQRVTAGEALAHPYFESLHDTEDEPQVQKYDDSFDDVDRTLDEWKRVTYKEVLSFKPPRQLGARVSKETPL
# [11] = target: T2, Mitogen-activated protein kinase 12 (Homo sapiens); conditions: at 1 µM
# [12] = target: SRSF protein kinase 1 (Homo sapiens) (UniProt Q96SB4); conditions: at 0.1 µM
# Chain of SRSF protein kinase 1 (Homo sapiens) (Q96SB4 whole entry, canonical isoform): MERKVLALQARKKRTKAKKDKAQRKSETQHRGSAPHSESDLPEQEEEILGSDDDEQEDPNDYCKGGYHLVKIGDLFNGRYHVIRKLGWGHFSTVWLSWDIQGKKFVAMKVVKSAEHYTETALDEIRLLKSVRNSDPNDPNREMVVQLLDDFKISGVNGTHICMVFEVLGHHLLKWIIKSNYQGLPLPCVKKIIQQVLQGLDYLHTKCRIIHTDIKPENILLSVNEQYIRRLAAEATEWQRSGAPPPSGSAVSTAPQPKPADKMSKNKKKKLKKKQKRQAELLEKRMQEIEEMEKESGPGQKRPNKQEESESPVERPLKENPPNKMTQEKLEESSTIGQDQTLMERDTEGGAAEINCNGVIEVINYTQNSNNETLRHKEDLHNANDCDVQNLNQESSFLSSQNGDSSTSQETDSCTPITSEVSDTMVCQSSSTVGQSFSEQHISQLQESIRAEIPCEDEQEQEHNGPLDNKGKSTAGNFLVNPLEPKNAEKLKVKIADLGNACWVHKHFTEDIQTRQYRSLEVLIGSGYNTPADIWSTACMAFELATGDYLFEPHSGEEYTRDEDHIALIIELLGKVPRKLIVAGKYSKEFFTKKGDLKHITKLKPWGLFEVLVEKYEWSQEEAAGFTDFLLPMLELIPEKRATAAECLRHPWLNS
# [13] = target: SRSF protein kinase 1 (Homo sapiens) (UniProt Q96SB4); conditions: at 1 µM
# [14] = target: Phosphatidylinositol 4,5-bisphosphate 3-kinase catalytic subunit alpha isoform (Homo sapiens) (UniProt P42336); conditions: at 0.1 µM
# Chain of Phosphatidylinositol 4,5-bisphosphate 3-kinase catalytic subunit alpha isoform (Homo sapiens) (P42336 whole entry, canonical isoform): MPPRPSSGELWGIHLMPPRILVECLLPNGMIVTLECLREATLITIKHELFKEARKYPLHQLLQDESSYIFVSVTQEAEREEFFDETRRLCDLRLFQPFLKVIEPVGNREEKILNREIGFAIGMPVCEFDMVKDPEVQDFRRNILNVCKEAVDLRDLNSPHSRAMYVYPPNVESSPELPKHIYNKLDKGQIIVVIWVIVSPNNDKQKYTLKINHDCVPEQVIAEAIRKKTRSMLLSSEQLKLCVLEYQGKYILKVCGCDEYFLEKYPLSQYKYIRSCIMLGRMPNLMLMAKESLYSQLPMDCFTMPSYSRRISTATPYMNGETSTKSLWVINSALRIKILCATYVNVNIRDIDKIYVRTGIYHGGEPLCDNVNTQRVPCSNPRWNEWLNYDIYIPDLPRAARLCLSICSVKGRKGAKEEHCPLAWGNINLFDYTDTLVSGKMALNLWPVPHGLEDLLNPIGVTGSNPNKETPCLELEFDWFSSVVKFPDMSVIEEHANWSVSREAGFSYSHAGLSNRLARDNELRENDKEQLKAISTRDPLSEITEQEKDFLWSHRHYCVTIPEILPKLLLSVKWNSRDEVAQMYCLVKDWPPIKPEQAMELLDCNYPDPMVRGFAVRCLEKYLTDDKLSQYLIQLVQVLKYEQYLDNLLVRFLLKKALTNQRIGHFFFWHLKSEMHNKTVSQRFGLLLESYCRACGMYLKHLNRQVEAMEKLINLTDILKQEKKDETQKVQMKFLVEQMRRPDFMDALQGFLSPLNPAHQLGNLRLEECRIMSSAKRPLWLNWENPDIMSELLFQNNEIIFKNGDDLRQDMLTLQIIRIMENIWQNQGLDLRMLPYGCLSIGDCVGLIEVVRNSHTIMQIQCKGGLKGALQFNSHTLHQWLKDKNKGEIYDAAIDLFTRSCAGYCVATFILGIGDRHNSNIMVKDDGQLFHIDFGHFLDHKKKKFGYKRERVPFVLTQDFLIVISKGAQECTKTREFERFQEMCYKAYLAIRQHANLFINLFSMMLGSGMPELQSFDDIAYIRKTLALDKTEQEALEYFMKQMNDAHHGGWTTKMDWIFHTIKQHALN
# [15] = target: Phosphatidylinositol 4,5-bisphosphate 3-kinase catalytic subunit alpha isoform (Homo sapiens) (UniProt P42336); conditions: at 1 µM
# [16] = target: T3, Phosphatidylinositol 4,5-bisphosphate 3-kinase catalytic subunit delta isoform (Homo sapiens) (UniProt O00329); conditions: at 0.1 µM
# T3 sequence (whole entry): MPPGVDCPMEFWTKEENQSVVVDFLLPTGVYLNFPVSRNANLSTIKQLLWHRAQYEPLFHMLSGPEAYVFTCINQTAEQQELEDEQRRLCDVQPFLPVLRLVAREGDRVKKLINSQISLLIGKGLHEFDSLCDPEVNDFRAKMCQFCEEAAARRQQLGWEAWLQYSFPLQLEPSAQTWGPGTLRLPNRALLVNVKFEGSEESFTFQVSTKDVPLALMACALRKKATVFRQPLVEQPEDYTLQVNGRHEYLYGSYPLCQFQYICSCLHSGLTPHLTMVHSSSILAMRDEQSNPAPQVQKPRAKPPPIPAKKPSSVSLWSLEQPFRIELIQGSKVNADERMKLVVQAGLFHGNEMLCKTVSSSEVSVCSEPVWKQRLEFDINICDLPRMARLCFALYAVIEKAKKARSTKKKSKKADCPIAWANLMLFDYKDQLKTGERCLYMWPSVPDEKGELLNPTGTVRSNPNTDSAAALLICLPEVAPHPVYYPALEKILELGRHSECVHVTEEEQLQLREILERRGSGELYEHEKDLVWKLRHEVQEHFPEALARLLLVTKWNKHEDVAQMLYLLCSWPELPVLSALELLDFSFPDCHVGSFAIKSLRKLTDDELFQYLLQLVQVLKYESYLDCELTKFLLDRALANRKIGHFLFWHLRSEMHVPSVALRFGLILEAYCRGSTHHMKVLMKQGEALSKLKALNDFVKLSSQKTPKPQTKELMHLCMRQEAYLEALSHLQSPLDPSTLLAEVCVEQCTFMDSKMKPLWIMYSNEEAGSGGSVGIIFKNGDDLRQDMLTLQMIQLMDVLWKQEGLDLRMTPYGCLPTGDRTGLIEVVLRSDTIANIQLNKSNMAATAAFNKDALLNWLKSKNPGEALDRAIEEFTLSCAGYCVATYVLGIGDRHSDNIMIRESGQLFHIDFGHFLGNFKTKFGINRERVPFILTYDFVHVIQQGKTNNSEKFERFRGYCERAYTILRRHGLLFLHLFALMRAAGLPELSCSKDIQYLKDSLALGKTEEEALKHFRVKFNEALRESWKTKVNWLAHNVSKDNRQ
# [17] = target: T3, Phosphatidylinositol 4,5-bisphosphate 3-kinase catalytic subunit delta isoform (Homo sapiens); conditions: at 1 µM
# [18] = target: Phosphatidylinositol 4-kinase beta (Homo sapiens) (UniProt Q9UBF8); conditions: at 0.1 µM
# Chain of Phosphatidylinositol 4-kinase beta (Homo sapiens) (Q9UBF8 2-816 limits assumed): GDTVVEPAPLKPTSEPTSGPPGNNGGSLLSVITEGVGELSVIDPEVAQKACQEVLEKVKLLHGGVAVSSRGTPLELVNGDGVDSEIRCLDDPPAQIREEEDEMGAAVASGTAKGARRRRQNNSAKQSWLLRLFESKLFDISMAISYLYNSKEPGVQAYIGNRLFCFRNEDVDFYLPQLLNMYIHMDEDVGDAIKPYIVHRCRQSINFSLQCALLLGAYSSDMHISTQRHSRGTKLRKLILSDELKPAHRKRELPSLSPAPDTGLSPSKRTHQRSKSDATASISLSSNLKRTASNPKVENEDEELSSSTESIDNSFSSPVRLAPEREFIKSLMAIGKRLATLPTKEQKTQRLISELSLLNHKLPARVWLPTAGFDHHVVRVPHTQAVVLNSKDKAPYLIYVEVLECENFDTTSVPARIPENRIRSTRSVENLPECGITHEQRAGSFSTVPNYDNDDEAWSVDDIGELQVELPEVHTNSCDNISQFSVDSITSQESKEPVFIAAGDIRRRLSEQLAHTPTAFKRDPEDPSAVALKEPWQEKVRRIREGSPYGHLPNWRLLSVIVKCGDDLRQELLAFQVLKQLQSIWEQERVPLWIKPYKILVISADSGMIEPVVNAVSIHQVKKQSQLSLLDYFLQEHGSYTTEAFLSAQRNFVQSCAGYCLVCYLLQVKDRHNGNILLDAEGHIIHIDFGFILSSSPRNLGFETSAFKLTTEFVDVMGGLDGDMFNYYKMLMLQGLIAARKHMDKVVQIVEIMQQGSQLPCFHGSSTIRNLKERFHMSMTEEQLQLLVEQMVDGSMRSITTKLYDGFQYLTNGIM
# [19] = target: Phosphatidylinositol 4-kinase beta (Homo sapiens) (UniProt Q9UBF8); conditions: at 1 µM
# [20] = target: Sphingosine kinase 1 (Homo sapiens) (UniProt Q9NYA1); conditions: at 0.1 µM;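 note: mean percent inhibition of SPHK1 activity, measured within the GSK PKIS screening panel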
# Chain of Sphingosine kinase 1 (Homo sapiens) (Q9NYA1 whole entry): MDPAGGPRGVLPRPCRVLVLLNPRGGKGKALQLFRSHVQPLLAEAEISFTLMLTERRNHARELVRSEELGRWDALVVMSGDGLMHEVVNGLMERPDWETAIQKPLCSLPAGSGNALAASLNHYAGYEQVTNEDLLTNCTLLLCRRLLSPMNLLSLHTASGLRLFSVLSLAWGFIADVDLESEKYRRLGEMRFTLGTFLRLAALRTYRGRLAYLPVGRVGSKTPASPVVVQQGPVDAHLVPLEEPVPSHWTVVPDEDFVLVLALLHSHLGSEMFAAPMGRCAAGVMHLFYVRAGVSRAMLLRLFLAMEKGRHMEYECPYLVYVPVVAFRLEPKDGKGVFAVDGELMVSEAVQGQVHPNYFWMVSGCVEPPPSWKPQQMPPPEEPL
# Chain of SRSF protein kinase 3 (Homo sapiens) (Q9UPE1 whole entry): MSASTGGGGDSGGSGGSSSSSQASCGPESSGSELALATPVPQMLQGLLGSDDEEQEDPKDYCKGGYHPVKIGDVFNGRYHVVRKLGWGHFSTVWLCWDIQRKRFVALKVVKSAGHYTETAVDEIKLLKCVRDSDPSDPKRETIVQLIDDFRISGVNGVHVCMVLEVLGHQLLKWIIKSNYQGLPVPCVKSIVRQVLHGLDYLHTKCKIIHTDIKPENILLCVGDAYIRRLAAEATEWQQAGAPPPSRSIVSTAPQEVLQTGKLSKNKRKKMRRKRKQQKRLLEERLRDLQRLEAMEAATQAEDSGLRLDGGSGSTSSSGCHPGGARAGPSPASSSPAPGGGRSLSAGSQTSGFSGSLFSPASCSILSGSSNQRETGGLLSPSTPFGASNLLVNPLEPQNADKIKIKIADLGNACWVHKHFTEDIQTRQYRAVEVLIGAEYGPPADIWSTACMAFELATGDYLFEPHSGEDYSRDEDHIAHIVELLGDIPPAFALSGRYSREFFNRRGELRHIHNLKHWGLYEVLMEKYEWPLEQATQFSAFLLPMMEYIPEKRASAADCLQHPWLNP
# Chain of Mitogen-activated protein kinase 3 (Homo sapiens) (P27361 whole entry): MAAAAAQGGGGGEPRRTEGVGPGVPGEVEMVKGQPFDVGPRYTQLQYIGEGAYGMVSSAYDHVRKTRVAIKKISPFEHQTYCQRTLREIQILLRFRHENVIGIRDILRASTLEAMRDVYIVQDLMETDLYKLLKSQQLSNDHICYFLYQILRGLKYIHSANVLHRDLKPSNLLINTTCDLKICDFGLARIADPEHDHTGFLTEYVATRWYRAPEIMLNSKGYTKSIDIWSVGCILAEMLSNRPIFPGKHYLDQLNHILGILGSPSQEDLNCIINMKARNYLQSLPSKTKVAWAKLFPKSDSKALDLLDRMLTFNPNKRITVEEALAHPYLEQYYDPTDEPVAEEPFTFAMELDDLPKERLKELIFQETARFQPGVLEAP
Structure (SMILES),inhibition [1] [%],inhibition [2] [%],inhibition [3] [%],inhibition [4] [%],inhibition [5] [%],inhibition [6] [%],inhibition [7] [%],inhibition [8] [%],inhibition [9] [%],inhibition [10] [%],inhibition [11] [%],inhibition [12] [%],inhibition [13] [%],inhibition [14] [%],inhibition [15] [%],inhibition [16] [%],inhibition [17] [%],inhibition [18] [%],inhibition [19] [%],inhibition [20] [%]
CCS(=O)(=O)c1ccc(OC)c(Nc2ncc(-c3cccc(OC)c3)o2)c1,-2.17,0.87,0.2,4.78,7.73,1.06,5.17,1.24,4.76,-4.79,2.08,-1.9,-1.28,1.81,2,3.48,3.98,3.39,-0.15,-0.07
Nc1ccc(C#Cc2cncnc2Nc2ccc(OCc3cccc(F)c3)c(Cl)c2)cc1,1.8,-1.31,-1.26,7.8,8.07,5.64,6.16,2.44,1.41,2.15,2.1,-1.42,-0.29,2.27,3.14,0.98,1.62,5.59,0.07,0.21
CN(C)C(=O)O[C@H]1CN[C@H](C#Cc2cc3ncnc(Nc4ccc(OCc5cccc(F)c5)c(Cl)c4)c3s2)C1,3.14,0.23,-1.8,1.35,7,0.51,1.53,-0.2,2.51,0.18,1.22,-0.93,-1.25,1.47,31.7,1.7,17.4,4.95,-3.29,0.36
COC(=O)c1cncc(/C=C/c2c(C)cc(O)cc2C)c1,3.36,1.31,1.48,1.5,5.57,0.99,3.92,1.59,4.29,-1.81,1.22,0.45,2.47,2.59,2.56,3.23,2.23,2.65,0.11,2.52
NS(=O)(=O)c1ccc(N/N=C2\C(=O)Nc3ccc(Cl)cc32)cc1,4.54,-0.26,0.76,0.03,4.11,3.71,5.91,1.25,3.33,0.26,2.14,-1.45,0.49,2.11,2.12,0.01,0.13,5.17,-1.54,0.4
COc1cccc(-n2ncc3c(N/N=C/c4ccc(S(C)(=O)=O)cc4)ncnc32)c1,1.55,-0.64,1,-3.8,4.7,0.81,1.99,1.44,6.79,2.12,2.32,-0.76,0.02,1.3,1.54,1,2.43,-0.72,-2.28,-1.72
NC(=O)c1cccc(Nc2nccc(Nc3cccc(F)c3)n2)c1,1.21,-1.02,-0.91,2.29,2.5,0.85,1.67,-0.02,0.02,1.16,1.35,-2.36,-1.96,-0.28,1.22,-1.45,-4.65,3.27,1.27,0.35
Cc1ccc(Nc2ccnc(Nc3cccc(C(N)=O)c3)n2)cc1O,5.1,0.91,7.12,4.41,28,3.7,17.7,-1.12,4.69,-1.03,1.74,-1.01,1.41,1.78,3.39,2.88,9.7,3.13,1.94,0.79
COc1cc(/C=N/Nc2ncnc3c2cnn3C(C)C)ccc1O,2.88,-2.39,-1.29,1.82,3.92,0.99,2.61,1.12,3.06,1.85,1.85,-0.73,1.12,19,70.5,20.9,71.3,-8.74,26.5,0.17
O=S(=O)(CCOCc1ccc(-c2ccc3ncnc(Nc4ccc(OCc5cccc(F)c5)c(Cl)c4)c3c2)o1)c1ccccc1,1.69,-0.89,1.24,0.07,0.7,-0.78,-0.75,1.66,1.53,1.14,4.2,-2.76,-1.54,1.05,12.9,0.99,10.1,0.56,0.4,1.08
Cc1ccc2c(c1)/C(=N/Nc1ccc(S(N)(=O)=O)cc1)C(=O)N2,1.36,-0.75,-2.57,1.29,5.27,3.1,6.52,-0.85,0.5,0.27,-0.05,-2.83,-5.98,-1.13,8.11,1.23,2.01,6.34,1.81,-1.11
COc1cc(Nc2nccc(-c3cnn4ncccc34)n2)cc(OC)c1,9.37,-0.86,-1.27,2.59,10.3,2.14,10.7,1.49,12.1,1.04,5.11,-0.28,4.85,2.19,20.5,6.1,35,-0.41,14.9,0
CN(C)c1cc2c(Nc3ccc4c(cnn4Cc4ccccc4)c3)ncnc2cn1,-0.93,-1.42,-0.9,5.84,8.31,2.35,4.06,0.05,2.47,1.3,1.89,-2.31,-3.59,1.32,1.28,0.82,3.28,-1.83,7.07,0.08
